Reference: the supplement of paper PMC10646978
± gives the standard deviation.

Legend:
Settings in all cases: modulator concentration 10 µM
[1] = tested on: RAW-Dual (murine macrophage reporter line); experiment: NF-kB reporter (SEAP) activity fold change vs agonist alone; higher = enhanced NF-kB activity
Outline: (§1)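 Overnight stimulation with a PRR agonist followed pre-incubation for 1 hour at 37 °C with compound at 10 μM final. This was done in RAW-Dual murine macrophage reporter cells seeded at 50 000 per well in 384-well plates. NF-κB (SEAP, QUANTI-Blue absorbance at 620 nm) and IRF (Lucia luciferase, QUANTI-Luc luminescence) were read from the supernatant. Each reporter's fold change relative to the mean agonist-only control on the same plate was averaged over replicate plates.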

[2] = tested on: RAW-Dual (murine macrophage reporter line); experiment: IRF reporter (Lucia luciferase) activity fold change vs agonist alone; higher = enhanced IRF activity
Outline: as §1

[3] = tested on: RAW-Dual (murine macrophage reporter line); experiment: viability score (confluency relative to resting cells, overnight) (fraction); higher = more viable, active = viable (0.7 or more)
Outline: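 RAW-Dual macrophages in 384-well plates were treated overnight with compound at 10 μM final. IncuCyte imaging recorded confluency, and IncuCyte software built two confluency masks across every imaged well. The viability score expresses confluency relative to resting cells and was judged against a cutoff, which a compound met only if both masks exceeded 70% of resting cells.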

[4] = agonist: CpG ODN 1826 0.5 ug/mL

SMILES	NF-kB reporter [1, 4]	NF-kB reporter ([1]; agonist: LPS 0.1 ug/mL)	NF-kB reporter ([1]; agonist: MPLA […])	IRF reporter ([2]; agonist: 3'3'-cGAMP 10 ug/mL)	IRF reporter ([2]; agonist: LPS 0.1 ug/mL)	IRF reporter ([2]; agonist: MPLA […])	viability score [3]
O=c1cc2c(nn1CC1CCN(CC3(O)CCOCC3)CC1)CCCC2	1.08 ± 0.1	0.988 ± 0.099	0.918 ± 0.066	1.08 ± 0.063	1.21 ± 0.075	1.04 ± 0.17	1.01 (active)
O=C(C(c1ccccc1)c1ccccc1)N1CCC(n2nccn2)CC1	1 ± 0.054	1.09 ± 0.13	0.904 ± 0.063	0.989 ± 0.053	1.25 ± 0.078	1.16 ± 0.12	0.999 (active)
O=C(CCn1c(=O)oc2ccccc21)Nc1ccccc1	1.03 ± 0.17	1.22 ± 0.19	0.881 ± 0.08	0.969 ± 0.032	1.16 ± 0.19	1.06 ± 0.13	0.998 (active)
Cl.Nc1ccn([C@@H]2O[C@H](CO)[C@@H](O)[C@@H]2O)c(=O)n1	1.61 ± 0.12	1.13 ± 0.068	1.06 ± 0.047	0.87 ± 0.13	1.03 ± 0.1	0.8 ± 0.079	0.579 (inactive)
COC(CNS(=O)(=O)c1cccnc1)c1ccc(C)s1 (configuration not stated)	1.06 ± 0.073	0.992 ± 0.086	1.01 ± 0.096	1.01 ± 0.04	1.02 ± 0.048	0.958 ± 0.12	0.997 (active)
O=C(Cc1ccc(NC(=O)c2ccc(OC(F)(F)F)cc2)cc1)NCC(F)(F)F	1.22 ± 0.094	1.04 ± 0.12	0.994 ± 0.031	0.984 ± 0.055	1.03 ± 0.077	1.04 ± 0.18	0.999 (active)
O=C(NC12CC3CC(CC(C3)C1)C2)N1CCOCC1	0.95 ± 0.16	1.02 ± 0.084	0.989 ± 0.12	0.993 ± 0.027	1.22 ± 0.21	1.32 ± 0.17	0.967 (active)
CCCCCOC(=O)CSc1nnc(-c2ccc(Cl)cc2Cl)o1	0.957 ± 0.076	0.981 ± 0.083	0.99 ± 0.048	1.07 ± 0.23	1.04 ± 0.051	1.02 ± 0.14	1 (active)
FC(F)(F)c1ccc(/C=C/c2nc(COc3ccc(CCCCn4ccnn4)cc3)co2)cc1	1.26 ± 0.17	1.71 ± 0.29	1.46 ± 0.09	0.914 ± 0.028	1.67 ± 0.14	1.77 ± 0.16	0.995 (active)
CN1CCN(C(=O)C(C)(c2ccccc2)c2ccccc2)CC1	0.804 ± 0.063	1.1 ± 0.062	0.946 ± 0.056	0.981 ± 0.039	1.22 ± 0.13	1.08 ± 0.17	1 (active)
CCCc1nc2ccccc2n1C(=O)C=CC(=O)O	0.789 ± 0.061	0.833 ± 0.06	1.13 ± 0.17	0.981 ± 0.046	1.46 ± 0.12	1.59 ± 0.16	1 (active)
COC1CC2CCC(C1)N2S(=O)(=O)c1ccc(Br)cc1 (configuration not stated)	0.93 ± 0.089	1.05 ± 0.1	0.909 ± 0.04	1.01 ± 0.11	1.22 ± 0.16	1.15 ± 0.24	1.01 (active)
CCc1cc(=O)oc2cc(OCC(=O)OC(C)C)ccc12	0.827 ± 0.064	0.857 ± 0.042	1.11 ± 0.096	1.04 ± 0.048	1.44 ± 0.096	1.73 ± 0.24	1 (active)
COCCOCC1CCN(C(=O)c2cc(-c3cccc(OC)c3)n[nH]2)CC1	1.09 ± 0.076	0.967 ± 0.092	0.992 ± 0.051	0.957 ± 0.039	1.04 ± 0.059	0.985 ± 0.2	0.995 (active)
Brc1ccc2ncnc(Nc3ccccc3)c2c1	1.03 ± 0.12	1.25 ± 0.097	1.04 ± 0.029	0.357 ± 0.021	0.629 ± 0.039	0.731 ± 0.08	1 (active)
CC(=O)SCC(Cc1ccccc1)C(=O)NCC(=O)OCc1ccccc1 (configuration not stated)	1.01 ± 0.075	0.997 ± 0.07	0.99 ± 0.045	0.967 ± 0.08	0.76 ± 0.027	0.785 ± 0.087	1 (active)
CCOC(=O)C1=C(C)NC(C)=C(C(=O)OC)C1c1ccc([N+](=O)[O-])cc1 (configuration not stated)	0.97 ± 0.24	1.01 ± 0.12	1.13 ± 0.23	1.16 ± 0.049	1.01 ± 0.21	1.09 ± 0.21	0.985 (active)
COC(=O)C1=C(C)NC(C)=C(C(=O)O[C@@H]2CCCN(Cc3ccccc3)C2)[C@@H]1c1cccc([N+](=O)[O-])c1 [Prestw-1766]	0.317 ± 0.025	0.731 ± 0.069	0.717 ± 0.071	0.412 ± 0.043	1.1 ± 0.14	0.886 ± 0.21	1.07 (active)
Cn1nccc1-c1ccc(CNC(=O)c2cc(Br)cs2)cn1	1.02 ± 0.082	0.974 ± 0.078	1.16 ± 0.12	1.03 ± 0.032	1.35 ± 0.17	1.53 ± 0.23	1 (active)
CCNC(=O)CCC/C=C\C[C@@H]1[C@@H](/C=C/C(O)CCc2ccccc2)[C@@H](O)C[C@@H]1O (some centres not stated)	0.953 ± 0.059	0.965 ± 0.076	0.953 ± 0.041	0.994 ± 0.055	0.961 ± 0.061	0.95 ± 0.1	1.01 (active)
CSCCC(NC(C)=O)C(=O)N1CCc2nc3ccc(Cl)cn3c(=O)c2C1 (configuration not stated)	1.42 ± 0.35	0.918 ± 0.047	1.06 ± 0.12	1.01 ± 0.043	1.24 ± 0.17	1.29 ± 0.21	0.986 (active)
O=C(O)c1cc(Nc2ccnc3cc(Cl)ccc23)ccc1O	1.04 ± 0.082	1.02 ± 0.088	0.932 ± 0.044	0.963 ± 0.05	1.02 ± 0.056	0.96 ± 0.18	1 (active)
O=C(O)c1ccccc1	1.07 ± 0.21	1.24 ± 0.38	0.974 ± 0.089	0.933 ± 0.029	1.46 ± 0.34	1.33 ± 0.1	0.998 (active)
O=C(C=Cc1ccccc1)c1ccc(OC2OC(CO)C(O)C(O)C2O)cc1O (configuration not stated)	1.18 ± 0.068	1.03 ± 0.082	0.94 ± 0.07	1.02 ± 0.039	1.32 ± 0.087	1.2 ± 0.17	0.986 (active)
Cc1noc(C)c1CN1CCC(C(F)(F)F)CC1.Cl	0.908 ± 0.048	0.947 ± 0.081	1.1 ± 0.066	1.09 ± 0.072	1.32 ± 0.29	1.6 ± 0.52	0.937 (active)
CC(C(=O)N1CCN(S(=O)(=O)C2CC2)CC1)n1nc2c(cc1=O)CCC2 (configuration not stated)	0.928 ± 0.086	1.06 ± 0.095	0.934 ± 0.082	0.977 ± 0.091	0.964 ± 0.1	0.904 ± 0.19	1.01 (active)
